14 compounds from PubChem BioAssay (EPA / NIEHS) can be followed below.

Results filed as inconclusive are left out. Active and inactive are the calls of the source. How the source made its calls, unless noted: active means hit-call score of the fitted dose curve at least 0.9, where 1 is the maximum; inconclusive means response in the unintended direction; inactive means score below 0.9.

In assay [1] the target is T1, Thyroid hormone receptor alpha (Rattus norvegicus) + Thyroid hormone receptor beta (Rattus norvegicus) (UniProt P18113+P63059). Description: TOX21_TR_LUC_GH3_Antagonist_Followup: Tox21 GH3 Thyroid Hormone Receptor Antagonism Luciferase Follow-Up Assay (AID 2283942). In outline: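 Luminescence read-out (ONE-Glo, 30 min at room temperature) in GH3 reporter cells challenged with 1.0 nM T3 final. Compounds ran at 92 uM to 5nM over 15 concentrations for 24 h; DMSO served as negative control and baseline.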
T1 sequence (P63059 whole entry, looked up): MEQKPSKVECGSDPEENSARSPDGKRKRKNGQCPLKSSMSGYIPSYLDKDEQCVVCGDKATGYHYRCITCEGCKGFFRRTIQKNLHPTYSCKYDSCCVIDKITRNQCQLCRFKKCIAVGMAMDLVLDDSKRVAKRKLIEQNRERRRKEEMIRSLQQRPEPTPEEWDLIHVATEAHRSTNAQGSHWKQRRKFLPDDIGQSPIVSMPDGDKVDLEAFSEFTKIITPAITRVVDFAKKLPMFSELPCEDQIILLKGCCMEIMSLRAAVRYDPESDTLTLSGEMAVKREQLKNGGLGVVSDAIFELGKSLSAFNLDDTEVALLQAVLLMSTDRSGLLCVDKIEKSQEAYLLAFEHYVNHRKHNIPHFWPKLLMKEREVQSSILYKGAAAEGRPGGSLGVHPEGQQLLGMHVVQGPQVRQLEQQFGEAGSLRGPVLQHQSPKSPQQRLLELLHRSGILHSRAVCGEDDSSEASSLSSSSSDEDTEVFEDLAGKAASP
T1 sequence (P18113 whole entry, looked up): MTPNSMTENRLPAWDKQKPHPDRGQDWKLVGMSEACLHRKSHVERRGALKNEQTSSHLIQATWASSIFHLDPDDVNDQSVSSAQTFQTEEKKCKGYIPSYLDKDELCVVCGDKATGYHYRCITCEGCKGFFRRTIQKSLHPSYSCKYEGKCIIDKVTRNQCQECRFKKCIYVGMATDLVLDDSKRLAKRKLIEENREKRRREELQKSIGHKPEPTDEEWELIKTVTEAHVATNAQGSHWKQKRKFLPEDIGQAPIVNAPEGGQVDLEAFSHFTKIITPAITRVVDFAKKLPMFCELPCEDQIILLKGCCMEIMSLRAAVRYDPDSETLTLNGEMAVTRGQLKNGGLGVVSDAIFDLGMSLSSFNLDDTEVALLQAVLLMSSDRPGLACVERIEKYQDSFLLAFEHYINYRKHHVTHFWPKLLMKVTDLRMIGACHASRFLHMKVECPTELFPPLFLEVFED

Assay [2] has as its target THRA (gene 7067) (UniProt P10827). Description: TOX21_TRA_COA_Antagonist_Followup_ratio: Tox21 Thyroid Hormone Receptor alpha Antagonism through Coactivator Recruitment Follow-Up Assay, Ratio (AID 2283953). An outline of the steps:
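GST-TRα LBD 2.5 nM, BSA 0.10%, + cpd; then FITC-SRC-2 peptide 200 nM + Tb-anti-GST Ab 2 nM. TR-FRET ratio 520/495 nm. Norm: DMSO = 0%, T3 = 100%.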

Assay [3] is described as follows: TOX21_TRB_BLA_Antagonist_Followup_viability: Viability Assessment in the Tox21 Thyroid Hormone Receptor beta Antagonism Beta-lactamase (BLA) Follow-Up Assay (AID 2283961). In outline: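 Cytotoxicity is measured in parallel with the antagonist-mode TRβ beta-lactamase screen, using ATP-coupled luciferase luminescence. Engineered HEK293T cells are treated for 18 h with 11-point compound series in triplicate.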

Assay [4] is described as follows: CEETOX_H295R_CORTIC_noMTC: CeeTox H295R High-throughput Steroidogenesis Assay for Corticosterone (CORTIC), maximum tolerated concentration (MTC) filtered results only (AID 2283917; active means hit-call score of the fitted dose curve at least 0.9, where 1 is the maximum; inactive means score below 0.9). The following applies: actives raise or lower the signal. An outline of the steps:
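Corticosterone secreted into the medium was measured by reverse-phase C18 HPLC with tandem MS after MTBE extraction. Cells (H295R) had 48 h forskolin (10 uM) stimulation before 48 h chemical exposure; gain or loss of signal was fitted relative to DMSO.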

Assay [5] in a line: CEETOX_H295R_PROG_noMTC: CeeTox H295R High-throughput Steroidogenesis Assay for Progesterone (PROG), maximum tolerated concentration (MTC) filtered results only (AID 2283920; active means hit-call score of the fitted dose curve at least 0.9, where 1 is the maximum; inactive means score below 0.9). To be noted: actives raise or lower the signal. An outline of the steps: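 Readout: medium progesterone by MTBE extraction, reverse-phase C18 HPLC, ESI-positive MS/MS. Human H295R cells, 10 uM forskolin pretreatment 48 h, chemical 48 h in 0.1% DMSO. Gain or loss fitted against DMSO baseline.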

Assay [6] is described as follows: CEETOX_H295R_DOC_noMTC: CeeTox H295R High-throughput Steroidogenesis Assay for DOC, maximum tolerated concentration (MTC) filtered results only (AID 2283918; active means hit-call score of the fitted dose curve at least 0.9, where 1 is the maximum; inactive means score below 0.9). To be noted: actives raise or lower the signal. An outline of the steps:
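H295R cells prestimulated 48 h with 10 uM forskolin, then exposed 48 h to chemical in 0.1% DMSO. 11-Deoxycorticosterone in medium measured by MTBE extraction and HPLC-MS/MS; bidirectional fit vs DMSO, no MTC filter.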

The nature of assay [7]: CEETOX_H295R_ESTRADIOL_noMTC: CeeTox H295R High-throughput Steroidogenesis Assay for Estradiol, maximum tolerated concentration (MTC) filtered results only (AID 2283919; active means hit-call score of the fitted dose curve at least 0.9, where 1 is the maximum; inactive means score below 0.9). To be noted: actives raise or lower the signal. In outline: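 Readout: dansyl-derivatized estradiol quantified by LC-MS/MS in medium from H295R cells dosed 48 h (0.1% DMSO) following 48 h forskolin (10 uM) prestimulation. Gain or loss of signal fitted against DMSO; no MTC filtering applied.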

Assay [8] is described as follows: CEETOX_H295R_ESTRONE_noMTC: CeeTox H295R High-throughput Steroidogenesis Assay for Estrone, maximum tolerated concentration (MTC) filtered results only (AID 2283921; active means hit-call score of the fitted dose curve at least 0.9, where 1 is the maximum; inactive means score below 0.9). To be noted: actives raise or lower the signal. An outline of the steps: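 Estrone in spent medium, quantified by tandem MS following dansyl chloride derivatization, after 48 h chemical exposure (0.1% DMSO) of forskolin-prestimulated (10 uM, 48 h) H295R cells; concentrations not MTC-filtered, bidirectional fit against DMSO.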

Assay [9] deals with PGR (gene 5241) (UniProt P06401). As to the kind of experiment: TOX21_PR_BLA_Followup_Antagonist_ratio: Tox21 HEK293 Progesterone Receptor (PR) Antagonism Beta-lactamase Follow-Up Assay, Ratio (AID 2283934).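 Further: PR-UAS-bla HEK293T cells stimulated with 1 nM R5020 agonist for 16 hr.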 In outline: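 Readout is the blue/green (ch2/ch1) substrate cleavage ratio after 2 hours at room temperature, following 16 hr co-treatment of PR-bla HEK293T cells with compound and 1nM promegestone. Multiplexed CellTiter-Glo viability flags cytotoxicity; DMSO baseline.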
Sequence of PGR (gene 5241) (P06401 whole entry, looked up): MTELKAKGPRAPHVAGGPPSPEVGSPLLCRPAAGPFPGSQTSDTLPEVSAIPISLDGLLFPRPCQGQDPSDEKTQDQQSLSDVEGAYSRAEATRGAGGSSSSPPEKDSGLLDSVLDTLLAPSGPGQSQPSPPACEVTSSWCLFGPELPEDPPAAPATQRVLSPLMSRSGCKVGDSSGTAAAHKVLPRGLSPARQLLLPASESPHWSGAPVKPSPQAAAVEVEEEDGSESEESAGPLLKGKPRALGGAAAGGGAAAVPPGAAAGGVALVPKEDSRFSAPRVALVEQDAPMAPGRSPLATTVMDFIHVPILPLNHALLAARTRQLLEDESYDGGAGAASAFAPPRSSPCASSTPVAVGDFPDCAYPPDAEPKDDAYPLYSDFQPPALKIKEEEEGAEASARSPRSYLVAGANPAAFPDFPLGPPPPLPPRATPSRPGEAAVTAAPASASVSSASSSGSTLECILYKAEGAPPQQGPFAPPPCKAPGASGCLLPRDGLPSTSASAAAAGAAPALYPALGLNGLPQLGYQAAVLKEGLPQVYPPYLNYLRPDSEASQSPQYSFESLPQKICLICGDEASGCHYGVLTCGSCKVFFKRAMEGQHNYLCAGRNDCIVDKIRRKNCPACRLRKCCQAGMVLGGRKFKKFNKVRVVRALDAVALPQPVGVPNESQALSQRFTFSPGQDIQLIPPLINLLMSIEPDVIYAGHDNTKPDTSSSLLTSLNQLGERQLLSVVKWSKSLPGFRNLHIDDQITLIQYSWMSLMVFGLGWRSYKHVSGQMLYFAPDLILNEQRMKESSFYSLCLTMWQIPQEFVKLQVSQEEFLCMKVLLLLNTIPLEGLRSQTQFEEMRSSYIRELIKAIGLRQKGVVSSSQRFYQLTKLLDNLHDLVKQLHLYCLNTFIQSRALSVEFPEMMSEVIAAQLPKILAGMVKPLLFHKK

Assay [10] in a line: TOX21_PR_BLA_Followup_Agonist_viability: Viability Assessment in the Tox21 HEK293 Progesterone Receptor (PR) Agonism Beta-lactamase Follow-Up Assay (AID 2283935).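 Further: signal loss means lower viability so actives are cytotoxic.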 An outline of the steps: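 Run multiplexed with the beta-lactamase FRET read, this endpoint measures ATP by CellTiter-Glo luminescence (30 min, room temperature). PR-UAS-bla HEK293T cells received compound 6 hr after plating and were then incubated 16 hr at 37C in 2% stripped serum.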

A short description of assay [11]: TOX21_PR_BLA_Followup_Antagonist_viability: Viability Assessment in the Tox21 HEK293 Progesterone Receptor (PR) Antagonism Beta-lactamase Follow-Up Assay (AID 2283936).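 Further: cells exposed to compound with R5020 agonist for 16 h; hits lower the luminescence signal meaning cytotoxicity.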 An outline of the steps: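 PR-UAS-bla HEK293T cells in medium with 2% charcoal-stripped FBS were treated with compounds plus R5020 for 16 hr at 37C. After the beta-lactamase read, CellTiter-Glo was added to the same wells and luminescence read after 30 min at room temperature.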

Assay [12] deals with PGR (gene 5241) (UniProt P06401). As to the kind of experiment: TOX21_PR_LUC_Followup_Antagonist: Tox21 HEK293 Progesterone Receptor (PR) Antagonism Luciferase Follow-Up Assay (AID 2283938).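 Further: curve fitted upward as signal gain over DMSO baseline despite antagonist label.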 In outline:
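A follow-up to the PR bla screen using HEK293-PR-A-luc cells, multiplexed with cell viability to flag cytotoxicity. Reporter luminescence after 16 h compound exposure was analysed relative to DMSO.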

Assay [13] has as its target T1, Thyroid hormone receptor alpha (Rattus norvegicus) + Thyroid hormone receptor beta (Rattus norvegicus). As to the kind of experiment: TOX21_TR_LUC_GH3_Agonist_Followup: Tox21 GH3 Thyroid Hormone Receptor Agonism Luciferase Follow-Up Assay (AID 2283939). An outline of the steps: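 Agonist-mode confirmatory run: 15 concentrations (5 nM to 92 uM final) on GH3 rat pituitary cells, 24 h at 37C/5% CO2, T3 as positive control. Luminescence read with ONE-Glo after 30 min.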

Assay [14] concerns the target THRA (gene 7067) (UniProt P10827). Description: TOX21_TRA_COA_Agonist_Followup_ratio: Tox21 Thyroid Hormone Receptor alpha Agonism through Coactivator Recruitment Follow-Up Assay, Ratio (AID 2283948; active means hit-call score of the fitted dose curve at least 0.9, where 1 is the maximum; inactive means score below 0.9). In outline:
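First, compound was incubated with 2.5 nM GST-TRα LBD in 0.10% BSA. Next, 200 nM fluorescein-SRC-2 and 2 nM Tb-anti-GST antibody were added. Finally, the 520:495 nm ratio was normalized to DMSO and T3 controls.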

Assay [15] concerns the target THRB (gene 7068) (UniProt P10828). As to the kind of experiment: TOX21_TRB_BLA_Agonist_Followup_ratio: Tox21 Thyroid Hormone Receptor beta Agonism Beta-lactamase (BLA) Follow-Up Assay, Ratio (AID 2283954). In outline:
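Agonist mode: compounds (11-point, triplicate) incubated 18 h with HEK293T cells carrying GAL4-DBD/human TRβ-LBD and UAS-β-lactamase. Blue/green (460/530 nm) FRET ratio read after 2 h CCF4-AM loading; CellTiter-Glo viability run in the same plates.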

Assay [16] is described as follows: TOX21_TRB_BLA_Agonist_Followup_viability: Viability Assessment in the Tox21 Thyroid Hormone Receptor beta Agonism Beta-lactamase (BLA) Follow-Up Assay (AID 2283956). In outline:
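Viability was read as CellTiter-Glo luminescence in the same wells as the TRb-bla agonist read-out. HEK293T GAL4-TRb LBD cells were treated for 18 h (37C, 5% CO2) at 11 concentrations in triplicate. Fits were bidirectional versus DMSO baseline.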

Assay [17] can be described thus: TOX21_PR_LUC_Followup_Antagonist_viability: Viability Assessment in the Tox21 HEK293 Progesterone Receptor (PR) Antagonism Luciferase Follow-Up Assay (AID 2283940). An outline of the steps: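 Viability counter-readout: cellular ATP measured by luciferase luminescence after 16 h compound exposure at 37C of HEK293-PR-A-luc cells, which had been cultured in charcoal-stripped serum and seeded 5 h beforehand.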

Assay [18] in a line: TOX21_PR_LUC_Followup_Agonist_viability: Viability Assessment in the Tox21 HEK293 Progesterone Receptor (PR) Agonism Luciferase Follow-Up Assay (AID 2283941).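 Further: loss of signal means cytotoxicity so actives lower viability.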 In outline:
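Cytotoxicity counter-readout in the PR-A luciferase reporter line HEK293, with 16 h compound exposure at 37C after cells were cultured in charcoal-stripped serum. Cellular ATP quantified by CellTiter-Glo luminescence.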

Assay [19] has as its target PGR (gene 5241) (UniProt P06401). Description: TOX21_PR_LUC_Followup_Agonist: Tox21 HEK293 Progesterone Receptor (PR) Agonism Luciferase Follow-Up Assay (AID 2283937; active means hit-call score of the fitted dose curve at least 0.9, where 1 is the maximum; inactive means score below 0.9). An outline of the steps: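 Agonism scored as luciferase induction over DMSO, read by ONE-Glo after 30 min at RT. Compounds were incubated 16 h at 37C on HEK293-PR-A-luc cells (3,000/well, pre-plated 5 h) previously grown 5 days in charcoal-stripped serum.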

Assay [20] addresses THRB (gene 7068) (UniProt P10828). Description: TOX21_TRB_BLA_Antagonist_Followup_ratio: Tox21 Thyroid Hormone Receptor beta Antagonism Beta-lactamase (BLA) Follow-Up Assay, Ratio (AID 2283958). An outline of the steps:
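Beta-lactamase reporter ratio (460/530 nm, CCF4-AM substrate, 2 h room temperature) was read in TRb-bla HEK293T cells after 18 h compound treatment (11 concentrations, triplicate) at 37C in 2% charcoal-stripped FBS medium. Loss of signal fitted against DMSO.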

Sequence of THRB (gene 7068) (P10828 whole entry, looked up, the tested form may be a part): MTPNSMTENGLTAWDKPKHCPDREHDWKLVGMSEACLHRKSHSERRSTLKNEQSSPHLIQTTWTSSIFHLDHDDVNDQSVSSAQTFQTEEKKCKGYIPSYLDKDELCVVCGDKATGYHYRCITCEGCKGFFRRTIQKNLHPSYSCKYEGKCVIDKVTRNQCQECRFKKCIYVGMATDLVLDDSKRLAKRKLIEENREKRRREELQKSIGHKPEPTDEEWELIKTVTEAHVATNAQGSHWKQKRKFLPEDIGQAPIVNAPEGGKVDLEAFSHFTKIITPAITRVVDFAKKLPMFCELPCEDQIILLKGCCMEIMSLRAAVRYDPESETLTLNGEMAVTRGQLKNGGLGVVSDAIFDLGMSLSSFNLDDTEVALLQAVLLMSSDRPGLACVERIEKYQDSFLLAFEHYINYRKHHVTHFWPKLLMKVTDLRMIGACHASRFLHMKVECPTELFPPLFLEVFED
Sequence of THRA (gene 7067) (P10827 whole entry, looked up, the tested form may be a part): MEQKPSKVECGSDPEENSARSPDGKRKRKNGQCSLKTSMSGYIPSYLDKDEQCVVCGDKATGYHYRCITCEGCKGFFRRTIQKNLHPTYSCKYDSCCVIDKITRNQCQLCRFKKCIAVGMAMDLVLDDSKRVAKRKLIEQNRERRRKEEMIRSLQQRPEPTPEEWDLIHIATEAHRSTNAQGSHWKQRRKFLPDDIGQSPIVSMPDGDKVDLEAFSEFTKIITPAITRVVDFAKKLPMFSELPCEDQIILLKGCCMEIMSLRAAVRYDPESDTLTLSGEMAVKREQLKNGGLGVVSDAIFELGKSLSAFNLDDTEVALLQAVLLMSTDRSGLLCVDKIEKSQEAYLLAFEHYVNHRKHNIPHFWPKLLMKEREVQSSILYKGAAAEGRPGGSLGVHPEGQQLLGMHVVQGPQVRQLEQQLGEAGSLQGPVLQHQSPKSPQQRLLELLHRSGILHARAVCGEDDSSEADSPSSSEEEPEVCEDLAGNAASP

In the case of `COC(=O)Nc1nc2ccccc2[nH]1`, the result (in assay [1]; with THRA (gene 7067) [2]; in assay [3]) was inactive.
As to `Brc1ccc(Oc2ccccc2)cc1`, the outcome in assay [4] and in assay [5] was inactive.
`CCCCCOC(=O)c1ccccc1C(=O)OCCCCC`: the compound was called inactive in assay [4], in [6], in assay [7], in assay [5] and in assay [8].
Consider `ClC1=C(Cl)[C@]2(Cl)[C@H]3[C@H]([C@@H]4C=C[C@H]3C4)[C@@]1(Cl)C2(Cl)Cl`, for which the results for the AC50 (with PGR (gene 5241) [9]; in [10]; with PGR (gene 5241) [12]) were 46.1 µM (active), 62.6 µM (active) and 46.1 µM (active), respectively. The compound was classed as inactive in [11].
`C=CCc1ccc2c(c1)OCO2`: the outcome in assay [4], in assay [6] and in [5] was inactive.
Turning to `Cc1ccc(N)cc1`, the result (in [13]; with THRA (gene 7067) [14]; with THRB (gene 7068) [15]; in assay [16]) was inactive.
`Clc1ccc(C(c2ccc(Cl)cc2)C(Cl)Cl)cc1`: the AC50 with PGR (gene 5241) [9] was 31.5 µM (active); with PGR (gene 5241) [12] it was 33.8 µM (active). Also, the compound was called inactive in [10] and in [11].
`CCCCOC(=O)c1ccccc1C(=O)OCc1ccccc1`: the compound was called inactive (in [4]; in assay [6]; in assay [5]; in the assay with PGR (gene 5241) [9]; in assay [10]; in assay [11]). Further, the result (with PGR (gene 5241) [12]; in assay [17]; in [18]) was inactive.
Turning to `C[C@]12C=CC3=C4CCC(=O)C=C4CC[C@H]3[C@@H]1CC[C@@H]2O`, the outcome (with PGR (gene 5241) [9]; in assay [10]; in assay [11]; with PGR (gene 5241) [12]; in [17]; in assay [18]) was inactive. Besides, the AC50 with PGR (gene 5241) [19] is 0.00268 µM (active).
As to `O=[N+]([O-])c1ccc(Oc2ccc(Cl)cc2Cl)cc1`, the AC50 with PGR (gene 5241) [9] was 20.6 µM (active). In addition, the outcome (in assay [10]; in the assay with PGR (gene 5241) [12]; in assay [17]; in [18]) was inactive.
With `CC(C)COC(=O)c1ccccc1C(=O)OCC(C)C`, the compound was called inactive in [4], in assay [6], in assay [7], in [5] and in [8].
As for `Clc1ccc(Cl)c(Cl)c1`, the result (with THRA (gene 7067) [14]; with THRB (gene 7068) [15]; in assay [16]) was inactive.
In the case of `CN(C)c1ccc(C(=O)c2ccc(N(C)C)cc2)cc1`, the result in [1] and in assay [3] was inactive. Moreover, the AC50 with THRB (gene 7068) [20] is 2.66 µM (active).
With `Clc1ccc(C(c2ccc(Cl)cc2)C(Cl)(Cl)Cl)cc1`, the AC50 with PGR (gene 5241) [9] was 34.8 µM (active); in assay [10], 84.9 µM (active); with PGR (gene 5241) [12], 32.5 µM (active). Besides, the result in assay [11], in assay [17] and in assay [18] was inactive.

Usually AC50 stands for the midpoint of the concentration-response curve, whichever way the signal moves.
